Measurements from the supplement of paper PMC3334620.
Over roughly 33,000 sequences, “E-score (-0.5 to 0.5)” has its median near -0.012; the highest 2% begin near 0.29. Shown is part of a subset that was picked to be rich in the highest values.

molecular target: T1, Ybr033w (UniProt P38073); assay: PBM E-score (8-mer binding enrichment) (E-score (-0.5 to 0.5)); higher = stronger / more preferred TF binding; settings: protein concentration: 200 nM; construct: GST-full length
T1 sequence: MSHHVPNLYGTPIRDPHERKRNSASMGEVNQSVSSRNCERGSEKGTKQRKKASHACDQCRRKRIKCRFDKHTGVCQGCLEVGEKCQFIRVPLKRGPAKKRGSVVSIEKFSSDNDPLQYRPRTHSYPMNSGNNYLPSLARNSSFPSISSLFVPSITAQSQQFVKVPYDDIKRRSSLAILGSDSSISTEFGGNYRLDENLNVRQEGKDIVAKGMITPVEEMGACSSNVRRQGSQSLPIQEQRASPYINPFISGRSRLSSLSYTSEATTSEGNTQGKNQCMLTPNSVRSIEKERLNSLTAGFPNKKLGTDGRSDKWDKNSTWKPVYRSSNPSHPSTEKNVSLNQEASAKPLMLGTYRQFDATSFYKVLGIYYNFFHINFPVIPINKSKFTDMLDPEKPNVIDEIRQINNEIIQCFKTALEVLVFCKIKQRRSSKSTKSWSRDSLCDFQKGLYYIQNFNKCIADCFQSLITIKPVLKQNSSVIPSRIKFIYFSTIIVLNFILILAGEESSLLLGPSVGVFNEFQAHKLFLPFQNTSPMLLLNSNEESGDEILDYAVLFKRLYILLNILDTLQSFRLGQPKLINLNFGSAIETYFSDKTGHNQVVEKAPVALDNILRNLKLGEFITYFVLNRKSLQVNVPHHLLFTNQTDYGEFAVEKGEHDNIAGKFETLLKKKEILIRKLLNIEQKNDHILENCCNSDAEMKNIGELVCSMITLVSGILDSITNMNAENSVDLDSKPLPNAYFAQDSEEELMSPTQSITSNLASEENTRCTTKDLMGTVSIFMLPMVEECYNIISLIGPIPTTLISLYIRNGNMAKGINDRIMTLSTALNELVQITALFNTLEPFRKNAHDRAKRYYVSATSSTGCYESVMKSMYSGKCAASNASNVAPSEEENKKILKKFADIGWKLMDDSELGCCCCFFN
Method: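 Universal 'all 10-mer' protein binding microarrays (Agilent AMADID 015681) probed with GST-tagged S. cerevisiae TFs (full-length or DBD) made by in vitro transcription/translation (PURExpress), about 100-200 nM. Bound TF was detected with fluorescent anti-GST. Each ungapped 8-mer (which stands for itself and its reverse complement) is scored by the PBM enrichment score (E-score), a modified Wilcoxon-Mann-Whitney statistic from -0.5 to +0.5, computed with the Universal PBM Analysis Suite. Scale: above 0.35 generally sequence-specific binding.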

Sequence | PBM E-score
CATATTCC | 0.0424
GTCGCATA | 0.214
CGCAAATC | -0.0144
CTTGCTGA | 0.0188
CAAATAGG | 0.00709
CCCACAAC | -0.108
ATTCTTCC | 0.471
GCTTGAAA | 0.0485
ATCCACAC | -0.00864
CTTTTATC | 0.232
TCAATTAA | 0.252
GACGGAAA | 0.227
AAATTCAA | 0.288
ATTTTACG | 0.328
AACAATAA | 0.258
CTTCGGAA | 0.243
AACCCAGT | -0.102
ATAAATAC | 0.211
AAAGCTAG | 0.103
CATTATTC | 0.213
GTGGTCGA | -0.198
CACAGTCG | -0.125
GTTTAATA | 0.264
TCAAGAAA | 0.291
AACTTGAG | -0.167

Sequence | PBM E-score
TCGATTAA | 0.288
ATTGGCTA | 0.117
CAATAAAA | 0.225
AAATTTCG | 0.139
TTATTAAA | 0.283
ATTTATCG | 0.0834
AATTATTG | 0.274
ATACCATA | 0.297
GTCCAGAC | -0.308
AATATTGG | 0.047
CCACAGGC | -0.336
CGAAGCTC | -0.147
ATATTTTG | 0.234
GGTGGCCA | -0.292
CCTTAGCG | -0.178
CATATTAG | 0.202
ATATCTTG | 0.288
AGGTAGTC | -0.165
GGTTGCAC | -0.131
ATGGAAAT | 0.175
GCGGAAAA | 0.396
AATATCAC | 0.239
ATGGAAAG | 0.122
TAAGCAAA | 0.179
GAAGCTGA | 0.135

Sequence | PBM E-score
AAGTAATT | 0.331
AAATCCGA | 0.12
AAATCTCT | 0.152
CTGTAGGA | 0.0305
GATCTAGA | 0.0239
AACGGTGT | -0.113
GAACAAAC | 0.345
CCACTTGC | -0.0925
AGGGTGGG | -0.0779
CAGATATG | -0.0501
GCTTTCCC | -0.253
CCACTACC | -0.149
GAGACACC | -0.216
AAATACTA | 0.224
AGGATGAA | 0.187
GTAACCAC | -0.255
ACAATTAT | 0.328
CCGGATGA | 0.289
ATATTTCG | 0.269
TAAATTGA | 0.265
AATTCTCC | 0.293
GATATTAA | 0.251
AAAATGAC | 0.15
TGTTATAA | 0.19
AATTTTAT | 0.331

Sequence | PBM E-score
AAACCAAT | 0.272
AGGAAAAC | 0.12
AGCCTCCC | -0.254
AACTTCCC | 0.00652
TGTTAAAA | 0.226
ATTCGAGA | 0.023
AATTGACC | 0.0241
CTAGACAA | -0.0833
CTTGAAAA | 0.207
ATATATCC | 0.372
CATTGAAA | 0.29
GAACTTCA | 0.0447
CTGTTCCA | 0.0353
TACCGGAA | 0.27
CGCTTATC | -0.00322
CCCACCTC | -0.244
ATCTAGAC | 0.107
AAACATCC | 0.192
AACTTGAC | -0.0113
CAATGCTA | 0.115
ACCCTTCC | -0.0151
CTGGAATA | 0.355
ACCATGAC | -0.0754
AATAGGGG | -0.0543
AACAGTAA | 0.173

Sequence | PBM E-score
AGGAAGAG | -0.0292
ATTTCCTG | 0.3
ATAATAAG | 0.18
CAGGCATC | 0.00941
AGGTCAGC | 0.0524
CGTAATAA | 0.154
CATATGCA | 0.0648
CGACGGTA | -0.0307
ATGCACGA | -0.021
AGGTCTTG | -0.128
ACTTTAAT | 0.114
ATTAAACG | 0.27
ATAAATGC | 0.0963
TATATTGA | 0.275
CATTGGGC | -0.222
ACAAGAAA | 0.206
GAATCACC | 0.136
CGTTCTAG | -0.0499
AATCTTCC | 0.411
ACGGAAAT | 0.313
GTTTTATA | 0.0686
AATTAACC | 0.158
TAACTATA | 0.242
ACGGTGGC | -0.095
CTGGAACA | 0.31

Sequence | PBM E-score
GTAAACAC | 0.0587
CGGATATA | 0.345
CGGTATGA | 0.0788
GCTATTAA | 0.201
CCAGGTAG | -0.0963
AGGAATAT | 0.353
GGAGAGAC | -0.0678
ATAAACAT | 0.289
AAAACTAA | 0.328
GAATATGA | 0.203
CAATATAG | 0.115
CTTATTTA | 0.106
ACGGAAGT | 0.0483
CTTCATCC | -0.0751
ACTAGATA | 0.304
AAAATCTA | 0.289
AGAACAGG | -0.125
GAATAAAC | 0.142
AACTAATT | 0.293
GAATCGCC | -0.138
ACAATACT | 0.219
ATCTGGGC | -0.0818
GCGGAATA | 0.293
ACGAAGAC | -0.177
AACGATGA | 0.0671

Sequence | PBM E-score
AATACTCC | 0.0328
ATTTTCAG | 0.148
CTCGCAAC | -0.052
AAGAGTAT | 0.00192
AGCTTAGA | -0.0294
ATAACGAA | 0.229
ATAAGGAT | 0.297
ACGAATAA | 0.0842
ATGACGCA | -0.0224
GGATAAAC | 0.456
GAAATCCA | 0.108
AAAAGTTT | 0.266
GGAATTCA | 0.288
ATCCACAT | 0.224
AAAACTTA | 0.362
GAAATAAC | 0.159
GACTCTAC | -0.261
CTCCGGAA | 0.22
GCCAGTAC | -0.0841
CTCTAGCA | -0.0957
AAATTTCA | -0.0112
CATATTAC | 0.17
